Source: PubChem BioAssay (NCATS)
Unmarked numbers belong to inactive results. Where a call stands in place of a potency, no number is given. Calls of active or inactive are those of the source. The call rests on the fitted dose curve; in most records, active means well fitted inhibition curve with a large enough effect; inconclusive means small, poorly fitted or top-dose-only effect; inactive means flat fitted curve, though single readings scatter. Where a SMILES comes first, the peptide text is derived from it. The star is where a group is joined. Cbz = O=C(OCc1ccccc1)*; CH2F = FC*

Test system: Nanoluciferase (engineered Oplophorus gracilirostris luciferase)
Test: Primary Nanoluciferase (NLuc) qHTS assay for identification of artifact compounds. (AID 1845222);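 further: NLuc secreted into diluted conditioned medium of S16 cells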
Settings: NLuc-conditioned medium, Nano-Glo luminescence, 5 min; series mostly up to 54.1 µM
In short: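 S16 cell supernatant NLuc, 1:55; cpds qHTS; 15 min RT dark; Nano-Glo substrate 1:100, 5 min; luminescence; Hill fit of % inhibition.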

| Compound | Potency | activity, negative = inhibition |
| --- | --- | --- |
| CC1=C2C(=O)C=C(CO[C@@H]3O[C@H](CO)[C@@H](O)[C@H](O)[C@H]3O)[C@@H]2[C@H]2OC(=O)[C@H](C)[C@@H]2[C@@H](O)C1 | inactive |  |
| C/C(=C\CO)CC/C=C(\C)C(=O)O[C@@H]1O[C@H](CO)[C@@H](O)[C@H](O)[C@H]1O | inactive |  |
| C=C[C@@]1(C)CCC2=C([C@H]1OC(C)=O)[C@H](OC(C)=O)CC1[C@](C)(C(=O)OC)CC[C@H](OC(C)=O)[C@]21C (stereo partly specified) | inactive |  |
| COc1cc2c(c(OC)c1O)C(c1ccc(O)cc1)C1C(=O)OC3C(COC(=O)C1=C2)OC(CO)(OC1OC(COC(=O)/C=C/c2ccc(OC4OC(C)C(O)C(O)C4O)cc2)C(O)C(O)C1O)C3O (stereo unspecified) |  | -14.9% [at 11.6 µM] |
| O=C(O)/C=C/c1ccc2occc2c1O[C@@H]1O[C@H](CO)[C@@H](O)[C@H](O)[C@H]1O | inactive |  |
| C[C@]1(OC(=O)/C=C\c2ccc(O)cc2)C[C@@H](O)[C@]2(O)C=CO[C@@H](O[C@@H]3O[C@H](CO)[C@@H](O)[C@H](O)[C@H]3O)C12 (stereo partly specified) | inactive |  |
| COc1ccc(CC(=O)NCc2ccccc2-c2ccccc2C(=O)NCCc2cccnc2)cc1 | inactive |  |
| O=C(/C=C/c1ccc(O)c(O)c1)OC[C@H]1O[C@@H](OC2CCCCC2O)[C@H](O)[C@@H](O)[C@@H]1O (stereo partly specified) | inactive |  |
| CCOC(=O)c1ccc(NC2CCCCC2)c(N)c1 | inactive |  |
| CC1CCC2(NC1)OC1C(O)C3C4CCC5CC(O[C@@H]6O[C@H](CO)[C@@H](O)[C@H](O)[C@H]6O[C@@H]6O[C@@H](C)[C@H](O)[C@@H](O)[C@H]6O)CCC5(C)C4CCC3(C)C1C2C (stereo partly specified) | inactive |  |
| Cc1nnc(-c2ccc3occ(-c4ccc(S(C)=O)cc4)c3c2)o1 (stereo unspecified) | inactive |  |
| CCOc1nc2c(N)ncnc2n1CC | inactive |  |
| CC(C)=CC1C[C@](C)(O)[C@@H]2[C@H]3CCC4[C@@]5(C)CC[C@H](O[C@@H]6OC[C@H](O)[C@H](O[C@@H]7O[C@H](CO[C@@H]8O[C@H](CO)[C@@H](O)[C@H](O)[C@H]8O)[C@@H](O)[C@H](O)[C@H]7O)[C@H]6O[C@@H]6O[C@@H](C)[C@H](O)[C@@H](O)[C@H]6O)C(C)(C)[C@@H]5CC[C@@]4(C)[C@@]34CO[C@@]2(C4)O1 (stereo partly specified) |  | 4.79% [at 11.6 µM] |
| C=C1CC2C3(C)C(O)CC(=O)C(C)(C)C3C(O)C(OC(C)=O)C2(C)C2C(=O)OC(C)(C(=O)OC)C(=O)C12C (stereo unspecified) | inactive |  |
| O=C(/C=C/c1ccc(O)c(O)c1)O[C@H]1[C@H](OC2CCCCC2O)O[C@H](CO)[C@@H](O)[C@@H]1O (stereo partly specified) | inactive |  |
| COC(=O)[C@H](Cc1ccc([N+](=O)[O-])cc1)NC(=O)c1cccc2ccccc12 | inactive |  |
| CCC(C)/C=C(C)/C=C/C1=CC2=C(Cl)C(=O)C(C)(O)C(=O)C2(O)C(OC)O1 (stereo unspecified) | inactive |  |
| C/C(CO)=C1/CCC23COC(C2)C(O)(C(=O)O)CCC13 (stereo unspecified) | inactive |  |
| CC1CCCCCCCc2cc(O)cc(O)c2C(=O)O1 (stereo unspecified) | inactive |  |
| CC1(C)CC[C@]2(C(=O)O[C@@H]3O[C@H](CO)[C@@H](O)[C@H](O)[C@H]3O)CC[C@]3(C)C(=CCC4[C@@]5(C)CC[C@H](O[C@@H]6O[C@H](C(=O)O)[C@@H](O[C@@H]7O[C@H](CO)[C@@H](O)[C@H](O)[C@H]7O)[C@H](O)[C@H]6O)C(C)(C)C5CC[C@]43C)C2C1 (stereo partly specified) |  | 4.13% [at 11.6 µM] |
| CC(C)c1ccc2c(c1)CCC1[C@](C)(C(=O)O)CCC[C@]21C (stereo partly specified) | inactive |  |
| COC(=O)C(CC1(OC(=O)C(C)C)c2ccccc2N2C(=O)C(C)(C)N(O)C21)n1cnc2ccccc2c1=O (stereo unspecified) | inactive |  |
| O=C(Nc1ccn(Cc2c(F)cccc2C(F)(F)F)n1)c1c(F)cccc1F |  | 3.13% [at 11.6 µM] |
| COC(=O)CC[C@H](NC(=O)[C@H](CC(C)C)NC(=O)OCc1ccccc1)C(=O)N[C@@H](Cc1cnc[nH]1)C(=O)N[C@@H](CC(=O)OC)C(=O)CF (Cbz-LE(OMe)HD(OMe)-CH2F) |  | 2.59% [at 11.6 µM] |
| CC(=O)O[C@@H]1[C@@H](O)[C@H](C)O[C@@H](O[C@H]2[C@@H]3C=CO[C@@H](O[C@@H]4O[C@H](CO)[C@@H](O)[C@H](O)[C@H]4OC(C)=O)[C@@H]3[C@@]3(CO)O[C@@H]23)[C@@H]1OC(=O)/C=C/c1ccc(O)cc1 | inactive |  |
| C=C1CC/C=C(/CO)C(=O)C[C@@H]2[C@@H]1C[C@@]2(C)COC(C)=O | inactive |  |
